Measured values: paper PMC5540273 (PLoS ONE, 2017)
Several values for one entry are separate records, joined by “and”; a condition that tells them apart may be missing. Equal entries are not always repeated. Where two headings read alike, the source gives them in different places.

Columns and labels:
[1] = test system: ROCK1; conditions: n = 1
[2] = test system: ROCK2; conditions: n = 1
[3] = test system: ROS1; conditions: n = 1
[4] = test system: RPS6KA4(Kin.Dom.1-N-terminal); conditions: n = 1
[5] = test system: RPS6KA4(Kin.Dom.2-C-terminal); conditions: concentration: 1 μM, replicates: in singlicate; n = 1
[6] = test system: RPS6KA5(Kin.Dom.1-N-terminal); conditions: n = 1
[7] = test system: RPS6KA5(Kin.Dom.2-C-terminal); conditions: n = 1
[8] = test system: T1, RSK1(Kin.Dom.1-N-terminal); conditions: n = 1
T1 construct: gene RPS6KA1

[9] = test system: T2, RSK1(Kin.Dom.2-C-terminal); conditions: n = 1
T2 construct: gene RPS6KA1

[10] = test system: T3, RSK2(Kin.Dom.1-N-terminal); conditions: n = 1
T3 construct: gene RPS6KA3

[11] = concentration: 1 μM, replicates: in singlicate
[12] = concentration: 1 μM,replicates: in singlicate, 1 µM
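Note: KINOMEscan kinase panel screen.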

| SMILES | %Inh [1, 11] | %Inh [2, 11] | %Inh [3, 11] | %Inh [4, 11] | %Inh [5] | %Inh [6, 11] | %Inh [7, 11] | %Inh [8, 11] | %Inh [9, 11] | %Inh [10, 11] | %Inh [1, 12] | %Inh [2, 12] | %Inh [3, 12] | %Inh [4, 12] | %Inh [6, 12] | %Inh [7, 12] | %Inh [8, 12] | %Inh [9, 12] | %Inh [10, 12] |
| --- | --- | --- | --- | --- | --- | --- | --- | --- | --- | --- | --- | --- | --- | --- | --- | --- | --- | --- | --- |
| Cc1ccc(NC(=O)Nc2cc(C(C)(C)C)nn2-c2ccccc2)cc1 [GSK1014915] | 15% | 0% | 9% | 9% | 0% | 25% | 38% | 16% | 1% | 19% |  |  |  |  |  |  |  |  |  |
| Cc1nnc(-c2ccc3occ(-c4ccc(S(C)=O)cc4)c3c2)[nH]1 (stereo not drawn) | 20% | 0% | 0% | 0% | 11% | 0% | 15% | 9% | 33% | 13% |  |  |  |  |  |  |  |  |  |
| COc1ccc(C2=C(Nc3cccc(C(=O)O)c3)C(=O)NC2=O)cc1 [SB-390765] | 20% | 0% | 14% | 19% | 17% | 2% | 9% | 30% | 7% | 34% |  |  |  |  |  |  |  |  |  |
| Cn1ccc2ncnc(Oc3cccc(C(=O)Nc4ccccc4)c3)c21 | 0% | 16% | 4% | 0% | 18% | 19% | 0% | 0% | 9% | 0% |  |  |  |  |  |  |  |  |  |
| Cn1ccc2ncnc(Oc3ccc(Nc4nc5ccccc5[nH]4)cc3)c21 | 0% | 0% | 0% | 0% | 0% | 7% | 0% | 0% | 0% | 0% |  |  |  |  |  |  |  |  |  |
| Cc1cccc(-c2nc(-c3ccc(S(C)(=O)=O)cc3)sc2-c2ccnc(NCCc3ccccc3)c2)c1 | 0% | 0% | 0% | 5% | 2% | 18% | 0% | 0% | 8% | 0% |  |  |  |  |  |  |  |  |  |
| CC(=O)Nc1nc2cnc(Nc3cc(NC(=O)c4cccc(CCC#N)c4)ccc3C)nc2s1 | 14% | 15% | 0% | 0% | 0% | 15% | 2% | 0% | 0% | 5% |  |  |  |  |  |  |  |  |  |
| O=C(Nc1n[nH]c2nc(-c3nccs3)c(Br)cc12)C1CC1 [SB-742251] | 36% | 24% | 0% | 0% | 0% | 0% | 11% | 9% | 0% | 11% |  |  |  |  |  |  |  |  |  |
| COc1ccc(Nc2nccc(-c3cccc(NC(=O)c4cc5cc(F)ccc5[nH]4)c3)n2)cc1 [GSK1229782] | 48% | 35% | 34% | 21% | 0% | 6% | 14% | 13% | 5% | 21% |  |  |  |  |  |  |  |  |  |
| Cc1cccc(-c2nc(C)cc(Nc3ccncc3)n2)n1 [GSK257997] | 25% | 10% | 43% | 8% | 0% | 7% | 0% | 29% | 2% | 0% |  |  |  |  |  |  |  |  |  |
| Cn1cncc1-c1ccc2ncnc(Nc3ccc(OCc4ccccc4)cc3)c2c1 [GW320571] | 3% | 17% | 9% | 13% | 0% | 28% | 0% | 0% | 0% | 18% |  |  |  |  |  |  |  |  |  |
| Cc1ccc(C(=O)Nc2ccc(Nc3ccnc4cc(-c5ccccn5)ccc34)cc2O)cc1.Cl [GW440146] | 13% | 19% | 16% | 20% | 0% | 16% | 0% | 6% | 0% | 0% |  |  |  |  |  |  |  |  |  |
| Cc1c(Cn2ccn3c(=O)cc(N4CCOCC4)nc23)cccc1C(F)(F)F [GSK2289044] | 0% | 0% | 8% | 0% | 0% | 6% | 11% | 0% | 0% | 0% |  |  |  |  |  |  |  |  |  |
| CC1=C(C(=O)Nc2cc3cn[nH]c3cc2F)C(c2ccc(C(F)(F)F)cc2)CC(=O)N1 (stereo not drawn) [GSK429286] | 99.1% | 98.2% | 0% | 16% | 0% | 0% | 0% | 5% | 18% | 19% |  |  |  |  |  |  |  |  |  |
| Cc1ccc(NC(=O)Nc2cccc(Cl)c2)cc1-c1ccc(C(=O)Nc2ccncc2)cc1 [GSK1398468] | 0% | 13% | 0% | 24% | 0% | 10% | 39% | 23% | 0% | 0% |  |  |  |  |  |  |  |  |  |
| O=c1cc(N2CCOCC2)nc2n(Cc3cccc(Cl)c3Cl)ccn12 [GSK2286295] | 0% | 34% | 7% | 17% | 0% | 11% | 0% | 22% | 0% | 0% |  |  |  |  |  |  |  |  |  |
| CCn1c(-c2ccccn2)nc2cnccc21 [SB-736398] | 14% | 30% | 0% | 13% | 0% | 15% | 0% | 65% | 0% | 15% |  |  |  |  |  |  |  |  |  |
| Cc1cc(-c2ccc3c(c2)CC[C@@H](N[C@@H](C)c2ccccc2)C3)cnc1N.Cl [GW412617] | 7% | 5% | 15% | 16% | 0% | 6% | 0% | 0% | 8% | 4% |  |  |  |  |  |  |  |  |  |

| SMILES | %Inh [1, 11] | %Inh [2, 11] | %Inh [3, 11] | %Inh [4, 11] | %Inh [5] | %Inh [6, 11] | %Inh [7, 11] | %Inh [8, 11] | %Inh [9, 11] | %Inh [10, 11] | %Inh [1, 12] | %Inh [2, 12] | %Inh [3, 12] | %Inh [4, 12] | %Inh [6, 12] | %Inh [7, 12] | %Inh [8, 12] | %Inh [9, 12] | %Inh [10, 12] |
| --- | --- | --- | --- | --- | --- | --- | --- | --- | --- | --- | --- | --- | --- | --- | --- | --- | --- | --- | --- |
| CSc1nn2c(=O)cc(N3CCOCC3)nc2n1Cc1cccc(C(F)(F)F)c1C [GSK2363608] |  |  |  |  | 0% |  |  |  |  |  | 98.3% and 17% | 98.9% and 0% | 14% and 0% | 28% and 0% | 12% and 0% | 19% and 9% | 20% and 10% | 1% and 0% | 9% and 2% |
| COc1ccccc1CNC(=O)c1cc(C(=O)c2ccccc2C)c[nH]1 [GSK364507] | 12% | 10% | 0% | 5% | 0% | 5% | 21% | 25% | 0% | 4% |  |  |  |  |  |  |  |  |  |
| CC(C)(C)c1ccc(C(=O)Nc2cn3cc(-c4cccnc4)ccc3n2)cc1 | 0% | 7% | 0% | 15% | 0% | 0% | 6% | 19% | 42% | 17% |  |  |  |  |  |  |  |  |  |
| COc1ccccc1-c1ccc2c(NC(=O)C3CC3)n[nH]c2n1 [SB-711239] | 23% | 6% | 10% | 9% | 0% | 13% | 12% | 11% | 0% | 0% |  |  |  |  |  |  |  |  |  |
| Cc1cc(N2Cc3ccccc3C2)nc(Nc2ccc(S(=O)(=O)N3CCOCC3)cc2)n1.Cl [GSK1669917] | 0% | 0% | 18% | 5% | 0% | 0% | 0% | 0% | 17% | 0% |  |  |  |  |  |  |  |  |  |
| Cc1cccc(-c2nc(Nc3cccc(C(N)=O)c3)c3ccccc3n2)n1 [GW876019] | 1% | 15% | 0% | 27% | 0% | 0% | 0% | 0% | 46% | 1% |  |  |  |  |  |  |  |  |  |
| COc1cc2ncn(-c3cc(OCC4CCCO4)c(C(N)=O)s3)c2cc1OC (stereo not drawn) [GSK204607] | 0% | 0% | 8% | 0% | 3% | 9% | 8% | 13% | 0% | 0% |  |  |  |  |  |  |  |  |  |
| O=C(Nc1n[nH]c2cc(-c3cccc(F)c3F)ccc12)C1CC1 [SB-733894] | 0% | 9% | 7% | 0% | 2% | 0% | 2% | 13% | 6% | 0% |  |  |  |  |  |  |  |  |  |
| Nc1nc(-c2nccs2)c(-c2ccnc3ccccc23)s1 [GW693542] | 14% | 18% | 0% | 20% | 0% | 20% | 0% | 20% | 0% | 0% |  |  |  |  |  |  |  |  |  |
| CS(=O)(=O)c1ccc(-c2c(-c3ncn[nH]3)sc(N3CCOCC3)c2C#N)cc1 | 0% | 15% | 14% | 4% | 0% | 0% | 0% | 16% | 14% | 4% |  |  |  |  |  |  |  |  |  |
| Cl.c1ccc(-c2n[nH]cc2-c2ccnc(-c3ccc(CN4CCOCC4)cc3)c2)nc1 [GW776245] | 0% | 0% | 0% | 0% | 0% | 0% | 44% | 0% | 17% | 34% |  |  |  |  |  |  |  |  |  |
| Cc1ccc(-c2cc(-c3c[nH]nc3-c3ccccn3)ccn2)cc1 [GW684088] | 25% | 17% | 37% | 2% | 0% | 2% | 19% | 8% | 24% | 6% |  |  |  |  |  |  |  |  |  |
| Cc1cccc(-c2nc(Nc3ccncc3)c3ccccc3n2)n1 [GW855857] | 0% | 0% | 0% | 20% | 0% | 0% | 4% | 0% | 8% | 0% |  |  |  |  |  |  |  |  |  |
| Cl.O=C(Nc1cccc(-c2nn3ncccc3c2-c2ccnc(Nc3cccnc3)n2)c1)c1c(F)cccc1F [GSK312879] | 0% | 0% | 0% | 20% | 0% | 9% | 0% | 8% | 10% | 27% |  |  |  |  |  |  |  |  |  |
| CS(=O)(=O)c1ccc(-c2nc3n(c2-c2ccncc2)CCC3)cc1 [SKF-105942] | 0% | 0% | 2% | 1% | 0% | 0% | 0% | 27% | 0% | 4% |  |  |  |  |  |  |  |  |  |
| NC(=O)c1nnc2ccccc2c1N | 0% | 7% | 0% | 21% | 30% | 6% | 21% | 31% | 0% | 33% |  |  |  |  |  |  |  |  |  |
| Cl.Oc1ccc(-c2nc(-c3ccccc3)[nH]c2-c2ccncc2)cc1 [SB-428218] | 70% | 61% | 0% | 0% | 0% | 0% | 11% | 30% | 0% | 6% |  |  |  |  |  |  |  |  |  |
| COc1cc(Nc2nccc(N3CCC(NC(=O)Nc4cc(C)ccc4C)C3)n2)cc(OC)c1OC (stereo not drawn) [GSK1379762] | 12% | 2% | 42% | 8% | 0% | 22% | 2% | 2% | 0% | 0% |  |  |  |  |  |  |  |  |  |
